An excerpt weighted towards active compounds, which were near 4.1% of everything screened.
DAX1 inh-1 – DAX1 (NR0B1) inhibitors on StAR promoter, primary screen, cell-based, luminescence, SF-1 (NR5A1), full-length DAX-1; inhibition, % at 6.8 µM; HEK293T StAR-luciferase reporter, SF-1/DAX-1 repression relief; 370,000 compounds, 1.1% hits;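 active means inhibition above the mean over all tested compounds plus 3 SD, cut at about 3.6% in these data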;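 further: 0% = DAX-1 cells with DMSO and 100% = cells lacking DAX-1 with DMSO; higher inhibition means more luminescence from relief of DAX-1 repression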
ssDAF12 agonist – S. stercoralis DAF-12 nuclear receptor activators, primary screen, cell-based, luminescence, HEK293, GRIP1 co-expression, lit1-tk-luc; Nuclear hormone receptor DAF-12 (Strongyloides stercoralis); HEK293 ssDAF-12/GRIP1 lit1-tk-luc reporter; % of 3 µM dafachronic acid response; activation, % at 6.8 µM; 370,000 compounds, 1% hits;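 active means activation above the mean over all tested compounds plus 3 SD, cut at about 0.9% in these data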;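 further: 0% = DMSO-only wells and 100% = 3 µM delta7-dafachronic acid wells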
DAX1 inh-2 – DAX1 (NR0B1) inhibitors, primary screen, cell-based, HEK293, Gal4-DAX1, luciferase luminescence; Nuclear receptor subfamily 0 group B member 1 (Homo sapiens), P51843; HEK293 Gal4-DAX1 luciferase reporter; inhibition, % at 6.75 µM; 340,000 compounds, 0.99% hits; AID 504766, 2011;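 active means inhibition above the mean over all tested compounds plus 3 SD, cut at about 4.2% in these data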;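 further: 0% = DAX1-transfected cells with DMSO and 100% = empty-vector control cells with DMSO; inhibition shows as a rise in luminescence from relieved DAX1 repression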
Target sequence (P51843 207-470 limits assumed): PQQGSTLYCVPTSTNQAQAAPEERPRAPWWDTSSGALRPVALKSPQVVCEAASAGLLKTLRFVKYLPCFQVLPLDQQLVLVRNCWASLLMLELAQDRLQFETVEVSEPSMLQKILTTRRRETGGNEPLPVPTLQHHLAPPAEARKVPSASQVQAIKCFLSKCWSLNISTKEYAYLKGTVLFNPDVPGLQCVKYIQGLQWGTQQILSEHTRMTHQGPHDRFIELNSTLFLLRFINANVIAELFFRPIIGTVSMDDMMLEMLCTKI
hgDAF-12 ag – H. glycines DAF-12 receptor agonists, primary screen, cell-based, luminescence, HEK293, GAL4 fusion, UAS-luciferase; HEK293 GAL4-hgDAF12 UAS-luciferase reporter, agonist luminescence; normalized to butyrate control; activation, % at 6.8 µM; 370,000 compounds, 1.8% hits; AID 687014, 2013;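 active means activation above a cutoff set at the mean of all screened compounds plus 3 SD, cut at about 10% in these data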;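 further: 0% = DMSO wells and 100% = sodium butyrate wells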
hcDAF-12 act – H. contortus DAF-12 nuclear receptor activators, primary screen, cell-based, luminescence, HEK293, lit1-tk-luc reporter | activation, % at 6.8 µM | HEK293 hcDAF-12 lit1-tk-luc reporter; 0% DMSO, 100% Δ7-dafachronic acid | 370,000 compounds, 1.4% hits;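 active means activation above the mean of all tested compounds plus 3 SD, cut at about 5.5% in these data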;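 further: 100% = response to 3 µM Δ7-dafachronic acid high control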
LXR ag – LXR agonists, Gal4 luciferase reporter, confirmation, counter-screen for hcDAF-12 agonist project, cell-based, luminescence, HEK293, H. contortus campaign; AID 743027, 2013; activation, % at 6.8 µM; HEK293 Gal4-LXR tk-luc reporter, 24 h; normalized: DMSO 0%, positive control 100%; 3,400 tested, under 10 active; shares compounds with hcDAF-12 act;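 active means mean percent activation of the reporter above a cutoff set as the average over tested compounds plus their standard deviation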
hcDAF12 ag – H. contortus DAF-12 receptor agonists, confirmation, cell-based, luminescence, HEK293, lit1-tk-luc, triplicate | shares compounds with hcDAF-12 act | activation, % at 6.8 µM | 3,400 compounds, 61% hits | HEK293 hcDAF-12 lit1-tk-luc reporter; % of Δ7-dafachronic acid response;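 active means mean activation across triplicate tests above the threshold derived from the earlier primary screen, cut at about 5.5% in these data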;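 further: 0% = DMSO only wells and 100% = 3 µM Δ7-dafachronic acid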
hgDAF12 ag – H. glycines DAF-12 receptor agonists, confirmation, cell-based, luminescence, HEK293, GAL4-LBD fusion | shares compounds with hgDAF-12 ag | HEK293 GAL4-hgDAF12 luciferase reporter, agonist mode; percent of butyrate response | activation, % at 6.8 µM | 3,300 compounds, 80% hits | AID 743050, 2013;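 active means mean activation over triplicate wells above the hit cutoff derived from the earlier primary screen, cut at about 11% in these data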;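 further: 0% = DMSO low control and 100% = 2 mM sodium butyrate high control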
LXR ag 2 – LXR agonists, Gal4 luciferase reporter, confirmation, counter-screen for hgDAF-12 agonist project, cell-based, luminescence, HEK293, H. glycines campaign; 3,300 tested, under 10 active; 24 h; shares compounds with hgDAF-12 ag; activation, % at 6.8 µM;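 active means mean activation of the triplicate above a set limit carried over from the primary screen, none filed active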
* hit, by the source's call; x = not tested or not shown.

SMILES | DAX1 inh-1 | ssDAF12 agonist | DAX1 inh-2 | hgDAF-12 ag | hcDAF-12 act | LXR ag | hcDAF12 ag | hgDAF12 ag | LXR ag 2
CCOC(=O)c1cccc(NC(=O)CN(C)S(=O)(=O)c2ccc(Cl)s2)c1 | -2 | -2 | x | 0 | -1 | x | x | x | x
C[C@@H]1C=CCCO[C@]12C(=O)N(CC1CC1)c1ccccc12 | 0 | -1 | x | 4 | -1 | x | x | x | x
Cc1ccc(C2=NN(S(C)(=O)=O)C(c3cccs3)C2)cc1 (stereo not drawn) | 2 | 0 | 3 | 14* | 7.6* | 1 | 5 | 14* | 0
CSc1nc2ccc(NC(=O)c3ccccn3)cc2s1 | 3.9* | 1.3* | -1 | 16* | 10* | 2 | 7.8* | 17* | 1
COc1ccc(NC(=O)CSc2nc(N)c(C#N)cc2C#N)cc1 | -2 | -2 | -1 | 0 | 0 | x | x | x | x
Cc1cc(/C(N)=N/OC(=O)c2ccccc2Cl)no1 | 3 | 1.2* | x | 14* | 13* | 2 | 9.6* | 17* | 1
COc1ccccc1C(=O)NNC(=O)c1ccccc1F | 3 | 1.5* | 1 | 16* | 11* | 1 | 11* | 15* | 1
COc1ccc(C(=O)O/N=C(\C)c2nccs2)cc1 | 0 | -1 | -1 | 3 | 0 | x | x | x | x
Cc1c(C(=O)Nc2nccs2)oc2ccccc12 | 3 | 3.2* | 4.6* | 18* | 15* | 1 | 13* | 25* | 1
Cc1ccc(Nc2nc(N)c3ccccc3n2)cc1C | 3 | 0.9* | -2 | 16* | 6.6* | 2 | 8.0* | 21* | 1
CCN(CC)S(=O)(=O)c1ccc(NC(=O)COC(=O)c2ccc(-n3nc(C)cc3C)cc2)cc1 | -1 | -1 | 0 | -3 | -1 | x | x | x | x
O=C(Nc1ccc(Br)cc1)c1ccco1 | 1 | -1 | 1 | 10 | 5 | x | x | x | x
Cn1c(CNc2ccc(Br)cc2)nc2ccccc21 | 3 | 1.4* | 4.7* | 14* | 12* | 1 | 11* | 18* | 1
CN(C)S(=O)(=O)c1cccc(C(=O)N2CCN(Cc3ccccc3)CC2)c1 | -1 | -1 | 1 | 0 | -2 | x | x | x | x
COCc1nnc(NC(=O)CCc2ccc(OC)cc2)s1 | 0 | -2 | -1 | 0 | -2 | x | x | x | x
Cc1ccc(C(=O)Nc2ncc(C)s2)s1 | 2 | 0 | -2 | 17* | 6.8* | 2 | 6.3* | 18* | 1
CCc1ccc(C2=NN(S(C)(=O)=O)C(c3cccs3)C2)cc1 (stereo not drawn) | 3 | 2.6* | 1 | 15* | 12* | 1 | 6.1* | 23* | 1

Compound activity deposited in PubChem BioAssay by The Scripps Research Institute Molecular Screening Center.
